# Screening results from PubChem.
# An excerpt weighted towards active compounds, which were near 3.5% of everything screened.
# FBW7 act – human FBW7 E3 ligase activation, primary screen; Q969H0; AlphaScreen FBW7–phospho-cyclin E peptide binding, activator screen; normalized activity (activation), % at 26.1 µM; 0.13% of 650,000 active; in the data active = normalized activity above about 1.9%;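 note: purified mutant Fbw7 with reduced substrate affinity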
# TEAD-YAP inh – TEAD-YAP interaction inhibition. HEK-TIYL cells, TEAD-Gal4/YAP UAS-luciferase luminescence. AID 1259422. inhibition, % at 9.12 µM. 1.4% of 640,000 active; in the data active = inhibition above about 32%;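 note: 0% = median of test compound wells and 100% = reference inhibitor wells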
# GPR151 ag – human GPR151 activation; Q8TDV0; PathHunter beta-arrestin GPR151 cells, luminescence; activation, % at 11.2 µM; 1% of 650,000 active; in the data active = activation above about 4.9%;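 note: 0% = median of compound wells and 100% = cells with positive control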
# MITF primary – human MITF inhibition, primary screen; O75030; 0.91% of 650,000 active; AlphaScreen MITF homodimerization, bead proximity signal; inhibition, % at 2.6 µM; in the data active = inhibition above about 50%;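 note: 0% = vehicle wells with protein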
# GPR151 conf act – human GPR151 activation, confirmation screen; shares compounds with GPR151 ag; GPR151 PathHunter beta-arrestin cells, luminescence, 90 min; % of EA-reagent control over plate median; activation, % at 11.2 µM; 6,700 tested, under 10 active; AID 1508609;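 active = mean percent activation across replicates above the confirmation screen cutoff of 4.91%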
# GPR119 counter – counter-screen for GPR151 activators: effect on human GPR119 | shares compounds with GPR151 ag | GPR119 PathHunter beta-arrestin cells, luminescence, 90 min; 0 = compound-well median, 100 = enzyme-acceptor control | 0.3% of 6,700 active | AID 1508611 | activation, % at 11.2 µM;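 active = mean percent activation in the counterscreen above 29.09%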;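 note: counterscreen on off-target GPR119 to flag nonselective hits from the GPR151 activator screen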
# Target sequence (Q8TDV5 whole entry, looked up): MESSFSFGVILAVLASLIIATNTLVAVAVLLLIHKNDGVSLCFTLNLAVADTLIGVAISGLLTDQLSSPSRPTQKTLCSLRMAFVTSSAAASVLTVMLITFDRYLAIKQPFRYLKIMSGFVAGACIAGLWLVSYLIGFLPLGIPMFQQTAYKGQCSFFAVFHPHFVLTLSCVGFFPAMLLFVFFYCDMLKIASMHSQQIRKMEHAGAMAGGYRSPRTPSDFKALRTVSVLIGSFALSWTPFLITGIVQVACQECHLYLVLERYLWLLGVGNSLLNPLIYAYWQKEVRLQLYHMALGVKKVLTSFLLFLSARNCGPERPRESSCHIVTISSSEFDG
# Numbers without * were called inactive; / = no result given; ! = not active in a repeat.
SMILES,FBW7 act,TEAD-YAP inh,GPR151 ag,MITF primary,GPR151 conf act,GPR119 counter
COc1ccc(-n2ncnc2-c2ccc(Cl)cc2)cc1,0,2,-1,-6,/,/
O=C(N/N=C/c1cccc(Br)c1)C1CC(=O)N(c2ccccc2)C1 (stereo not drawn),2.8*,6,5.3*,13,1,5
CCc1cccc(NC(=O)C2CCCC2)c1,0,-17,10*,7,0,-11
COc1cc(C=O)cc(OC)c1OC(=O)c1ccccc1Cl,1,-18,-1,-1,/,/
O=C(O)CCc1ccc(-c2cnc(N3CCOCC3)c3nccn23)cc1,0,21,0,-26,/,/
COc1ccccc1NC(=O)c1ccc(SCC(=O)NC2CCCCCC2)c([N+](=O)[O-])c1,0,13,8.3*,15,0,6
CCC[C@@H]1NC(=O)[C@@H]2C[C@H](NCc3ccc(F)cc3F)CN2C1=O,0,14,1,3,/,/
O=c1nc(N/N=C/c2ccc(O)cc2)cn[nH]1,0,-2,-3,28,/,/
COc1cc(/C=C(/C#N)C(=O)Nc2cccc(C)c2)cc(Br)c1O,0,3,-1,-4,/,/
CCOc1cc(/C=N/Nc2ccccn2)ccc1OCc1ccc(C(=O)OC)o1,0,-1,5.4*,-8,0,-1
COc1ccccc1CCN1C(=O)CCC1CCNCCOc1ccccc1 (stereo not drawn),0,-16,7.1*,-3,0,9
CC1(C)CC(=O)CC(C)(C)N1C(O)C(Cl)(Cl)Cl (stereo not drawn),0,-5,0,-9,/,/
O=c1c(-c2ccccc2)[n+]([O-])c2ccccc2n1OCc1ccccc1[N+](=O)[O-],0,8,6.0*,12,2,6
Nc1c(C(=O)C23CC4CC(CC(C4)C2)C3)oc2ccccc12,0,-6,1,15,/,/
CCOc1ccccc1C(=O)Nc1ccc2c(c1)N(CCOC)CCC2,0,7,9.4*,5,1,-2
O=C(Cc1c(O)c2ccccc2[nH]c1=O)NCCO,0,3,1,-2,/,/
COc1ccc(C2CC(c3c(-c4ccccc4)c4cc(Br)ccc4[nH]c3=O)=NO2)cc1 (stereo not drawn),0,1,8.4*,-11,0,-7
NC(=O)/C(=N/O)c1nc(-c2ccc(Br)cc2)cs1,0,9,0,-4,/,/
COc1ccc(C(=O)NCCC(c2ccccc2)c2ccccc2)cc1OC,0,2,19*,6,0,-5
COC(=O)c1ccc2nc(C)cc(Nc3ccc(C(=O)O)cc3)c2c1,0,11,1,18,/,/
COc1ccccc1NC(=O)C(=O)N/N=C/c1ccc(C(=O)O)cc1,0,4,5.3*,14,0,-5
CC1CCCC(NC(=O)c2ccc(CNS(=O)(=O)c3ccc(F)cc3)cc2)C1C (stereo not drawn),0,-5,6.3*,-3,0,-10
CN(C)CCN1C(=O)C(CC(=O)Nc2cccc([N+](=O)[O-])c2)SC1=Nc1ccccc1 (stereo not drawn),0,-13,5.2*,6,1,17
COc1c(Cl)cc(C(=O)Nc2cccc(C(=O)O)c2)cc1Cl,0,-26,5.7*,6,1,17
NC(=O)c1oc2ccccc2c1NC(=O)c1ccc(Cl)cc1,0,4,0,6,/,/
SMILES,FBW7 act,TEAD-YAP inh,GPR151 ag,MITF primary,GPR151 conf act,GPR119 counter
CCOc1ccc(NC(=O)C2=CCN(S(=O)(=O)c3ccccc3)CC2)cc1,0,-4,5.4*,-4,0,2
O=C(CSc1ccccc1C(=O)O)Nc1ccnc2ccccc12,0,-10,2,17,/,/
CCN1CCN(CCC(=O)Nc2ccccc2)CC1,2,8,-2,24,/,/
CCc1sc(C(=O)Nc2cccc(NC(C)=O)c2)cc1Br,1,-14,-2,-6,/,/
Cc1ccc2nc(Cl)c(C3CC(c4ccc(Br)cc4)=NN3S(C)(=O)=O)cc2c1 (stereo not drawn),0,-3,5.1*,8,-1,3
CCOCCOC(=O)C1=C(C)NC2=C(C(=O)CC(c3ccc(Cl)cc3)C2)C1c1ccc(Cl)cc1 (stereo not drawn),0,17,7.4*,-1,-1,-4
O=C(N/N=C/c1ccccc1Cl)c1cccs1,0,-53,-4,-2,/,/
O=C(NCCc1ccc(Cl)cc1)C(=O)NCc1ccccc1,0,5,7.4*,9,0,16
COc1cc(C2C(C(=O)OC(C)C)=C(C)N=C3SCCC(=O)N32)ccc1OC(C)=O (stereo not drawn),0,12,-2,19,/,/
CCCCN(C)S(=O)(=O)c1ccc(C(=O)Nc2ccc3sc(C)nc3c2)cc1,0,61*,5.2*,27,0,13
CCOC(=O)C1=C(C)N(C)C(=O)NC1c1ccccc1Cl (stereo not drawn),0,-2,-2,2,/,/
CCC(C)NC(=O)Cn1nc(-c2ccccc2)ccc1=O (stereo not drawn),0,4,8.5*,7,0,-1
NC(=O)c1ccsc1NC(=O)c1sc2ccccc2c1Cl,0,-29,-4,-9,/,/
CC(=O)c1[nH]c(C)c(C(=O)Nc2cc(Cl)ccc2C)c1C,0,-1,0,17,/,/
O=C(O)COc1cc([N+](=O)[O-])cc2cccnc12,-1,-4,3,16,/,/
O=C(c1cccc(-n2ccc3ccccc32)c1)N1CCOCC1,0,-12,0,6,/,/
CCSc1nc2c(c(=O)[nH]c(=O)n2C)n1CCCc1ccccc1,0,0,1,5,/,/
Cc1cc2c(c(=O)o1)C(c1ccc(F)c(Br)c1)C(C#N)=C(N)O2 (stereo not drawn),0,1,0,8,/,/
CC1CCCCC12NC(=O)N(CC(=O)Nc1ccc(C(N)=O)cc1)C2=O (stereo not drawn),0,-3,-1,0,/,/
O=C1CC(Sc2ccccc2)C(=O)N1c1cccc(N2C(=O)CC(Sc3ccccc3)C2=O)c1 (stereo not drawn),0,14,1,9,/,/
Fc1ccc(-c2cnc3ccc4ccncc4c3c2)cc1,0,-8,0,16,/,/
O=C(c1cccc2ccccc12)N1CCN2C(=O)[C@@H]3CSCN3C(=O)[C@H]2C1,0,4,0,19,/,/
COC(=O)C1=C(C(=O)c2ccccc2)C(c2ccc(Br)cc2)Nc2nnnn21 (stereo not drawn),0,-6,0,-14,/,/
CN1C(=O)/C(=C/c2ccccc2OS(C)(=O)=O)SC1=S,0,9,5.7*,16,0,-11
O=C(c1cc(F)c(F)cc1F)N1CCN2C(=O)[C@@H]3CCCN3C(=O)[C@H]2C1,0,-6,0,-2,/,/
Cc1cccc(CSc2nc(=O)n3ccccc3n2)c1,0,-10,5.2*,-7,-1,0
O=C(Cc1ccc(F)cc1)Nc1ccc(-n2ncc3ccc(-c4nn[nH]n4)cc32)cc1,-1,-7,5.0*,3,0,4
